KDM5B inh – inhibitors of human KDM5B histone demethylase; KDM5B demethylase, FDH-coupled NADH fluorescence (FDH is formaldehyde dehydrogenase); Potency, µM (top dose mostly 57.7 µM), most hits filed as inhibitors; 220,000 tested, 2.6% active; active means well fitted inhibition curve with a large enough effect; further: 0% is about no effect; nearly all actives have a fitted effect of over 70% in size
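KDM5BΔAP (200 nM final) in 50 mM HEPES pH 7.5, 0.01% Tween-20 was preincubated 10 min at RT with compound over a concentration range. Substrate mix (H3K4me3 12.5 µM, α-KG 25 µM, Fe²⁺, ascorbate, NAD⁺, FDH) was added, and NADH fluorescence change over 30 min gave dose-response curves.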
An asterisk follows results filed as active; i = inactive. This is one part of a sample in which hits are shown more often than they occur. Potency means the concentration at half of the fitted maximal effect.

SMILES	KDM5B inh
COc1ccccc1-c1cc(NCc2cccnc2)c2onc(C)c2n1	i
Cc1ccc(N(CCC(=O)NCC2CCCO2)S(=O)(=O)c2ccccc2)cc1 (configuration not stated)	i
COc1ccc2cc(C(C)C(=O)NC3CCCCC3)ccc2c1 (configuration not stated)	i
O=C(CN1CCCCC1)N1CCCN(S(=O)(=O)c2ccccc2)C1c1ccccc1 (configuration not stated)	i
c1ccc2c(c1)ncn2-n1cccc1	i
COCCNC(=O)c1ccc2c(c1)N(C)C(CC(=O)NCc1ccccn1)CO2 (configuration not stated)	28µM*
Cc1ccc(C(=O)NNC(=O)COC(=O)c2ccccc2SCc2ccc(C#N)cc2)cc1	i
O=C(O)c1ccc(C(F)(F)F)nc1	i
c1ccc(Nc2nc(NCc3ccc4c(c3)OCO4)nc3nccnc23)cc1	i
Cc1ccc(NC(=O)Cn2ccc3sccc3c2=O)c(C)c1	i
O=C(CCc1ccccc1)NCC1CCCO1 (configuration not stated)	i
CCONC(=O)c1cccc(CSC)c1	i
CCCOc1nc2ccccc2nc1N1CCC(C(=O)NC2CCCC2)CC1	i
CCn1ccnc1CNc1ccc(-c2nc(-c3ccccc3C)no2)cn1	28µM*
O=C(NC1CC(c2cc(NCCO)ncn2)C1)c1cc2ccccc2[nH]1 (configuration not stated)	28µM*
CC(=O)Nc1ccc(S(=O)(=O)Nc2ccc(-c3nncn3C)cc2)cc1	i
CCC(C(=O)Nc1cc(Cl)ccc1C)N1C(=O)CCn2nc(C)cc21 (configuration not stated)	i
O=C(Cc1ccc(Br)cc1)N1CCN(c2cccc(Cl)c2)CC1	i
CN(C)c1cccc(C(=O)NC2CCN(c3cc(-c4ccc(Cl)cc4)[nH]n3)CC2)c1	32µM*
O=C(c1cccc(F)c1)N1CCN(c2nnc3ccc(Cl)cn23)CC1	14µM*
COc1ccc(CCNC(=O)c2ccc3nc(C)cn3c2)cc1	28µM*
Cc1ccc(C2NC(=O)c3c(sc4c3CCN(Cc3ccccc3)C4)N2)o1 (configuration not stated)	i
CCc1ccc(CNCc2ccco2)cc1	i
Cc1ccc2[nH]c(-c3ccccc3)c(C)c2c1	i
O=C(CCNc1cnc2cnccn12)NCc1ccc(F)c(Cl)c1	25µM*
SMILES	KDM5B inh
COCCCNC(=S)Nc1ccccc1C(C)(C)C	i
O=C(CSCc1cccc(F)c1)NCc1ccccc1	i
COc1cc(/C=N/O)cc(Br)c1OCc1ccc(C(=O)O)cc1	i
COCCNC(=O)c1ccc2c(c1)N(C)C(CC(=O)NC1CCOCC1)CO2 (configuration not stated)	32µM*
COc1ccc(C(=O)c2oc3cc(NC(=O)C(C)C)ccc3c2C)cc1OC	i
O=C(NCCc1ccccc1)NCC(=O)N1CCc2ccccc21	i
O=C(COC(=O)c1cc(=O)c2ccccc2o1)Nc1ccc(Cl)cc1	i
Cc1cccc(C(=O)N2CCCN(C)c3ccccc32)c1	i
O=C(NCc1ccccn1)C1CC(=O)N(c2n[nH]c3cccc(F)c23)C1 (configuration not stated)	i
CCO[C@H]1CN(C(=O)CCCOc2ccccc2)C[C@@H]1O	i
Cc1cccc(-c2nc3cc(NC(=O)c4cccc([N+](=O)[O-])c4C)ccc3o2)c1	i
O=C(CN1CCN(C(=O)CCc2ncc(-c3ccccc3F)o2)CC1)Nc1ccccc1Cl	i
CCc1ccc(-n2nc(CO)c(C(=O)NCc3ccc4c(c3)OCO4)n2)cc1	i
COc1ccc(C(=O)N2CCC(Cc3nc(C4CC4)n[nH]3)CC2)cn1	i
CCCOc1ccc(C(C)NC(=O)c2snnc2CC)cc1OC (configuration not stated)	i
Cc1ccc(C(O)c2cc3c(cc2NC(=O)c2ccc(F)cc2)OCCO3)cc1 (configuration not stated)	i
c1coc(CN2CC[C@H](c3nnc(-c4ccncc4)o3)C2)c1	i
O=C(NCC1CCCCC1)C1(CCO)CCN(c2ncccn2)C1 (configuration not stated)	32µM*
CC(C)c1ccc(CCNC(=O)Cn2ncc3ccccc3c2=O)cc1	i
C[C@@H]1C(=O)O[C@H]2[C@H]1CC[C@@]1(C)Cc3sc(Nc4ccc(F)cc4)nc3[C@@H](C)[C@H]21	i
Cc1cccc(NC(=O)c2cc3cc(C)ccc3n2C)c1	i
Cc1nnc(-c2cc(-c3cccc(N(C)C)c3)ccn2)n1Cc1ccncc1	i
CC(C)NC(=O)c1ccc(F)cc1	i

Screening results from PubChem.
